Screening data as filed in PubChem BioAssay.
Hits are enriched below; roughly 1.2% of the tested compounds scored in any of these assays.
PG9 binder = PG9 antibody binding by small molecule. 360,000 tested, 0.43% active. TR-FRET gp120-PG9 antibody binding. inhibition, % at 6.7 µM. AID 624416; in the data active means inhibition above about 8.5%
PKA-R2B activ = PKA-R2B complex activation | PKA-R2B holoenzyme dissociation, Cy5-IP20 fluorescence polarization; R2B truncated from residue 108, S112A mutant; 0% DMSO only, 100% 113 µM cGMP | activation, % at 11.4 µM | 340,000 tested, 0.079% active | AID 504700;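 active means activation above a cutoff set at the mean over all compounds plus 3 SD, cut at about 18% in these data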;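 further: higher means more holoenzyme dissociation and a rise in polarization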
NR1D1 modulator = Rev-erb alpha (human) modulation. activity, % at 10 µM. 370,000 tested, 0.79% active. AID 1259318. Rev-erbα–FITC-DNA binding, fluorescence polarization, 90 min. P20393;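 active means activity above about 14%, limit read from the data; passing the limit was not always enough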
Target sequence (P20393 whole entry, looked up): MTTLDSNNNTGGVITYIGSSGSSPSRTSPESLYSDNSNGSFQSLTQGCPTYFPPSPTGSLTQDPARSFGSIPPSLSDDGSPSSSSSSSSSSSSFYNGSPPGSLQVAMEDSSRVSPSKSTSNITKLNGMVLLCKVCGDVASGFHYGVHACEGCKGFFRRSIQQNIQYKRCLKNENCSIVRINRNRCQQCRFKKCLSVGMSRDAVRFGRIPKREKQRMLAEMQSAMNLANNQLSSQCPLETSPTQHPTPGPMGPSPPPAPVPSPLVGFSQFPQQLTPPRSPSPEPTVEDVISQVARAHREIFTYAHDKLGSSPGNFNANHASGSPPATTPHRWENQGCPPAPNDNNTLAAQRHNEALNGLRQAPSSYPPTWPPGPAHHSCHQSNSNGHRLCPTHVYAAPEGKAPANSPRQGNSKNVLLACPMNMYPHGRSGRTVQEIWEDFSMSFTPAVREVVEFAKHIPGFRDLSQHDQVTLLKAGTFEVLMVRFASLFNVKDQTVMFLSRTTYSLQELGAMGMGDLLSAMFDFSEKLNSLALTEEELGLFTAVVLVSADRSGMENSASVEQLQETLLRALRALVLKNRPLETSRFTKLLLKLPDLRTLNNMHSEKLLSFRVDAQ
PKA-R1A act = PKA-R1A complex activation. P00514+P68181. PKA-R1A dissociation, Cy5-IP20 fluorescence polarization; scaled: DMSO 0%, 113 µM cGMP 100%. activation, % at 11.4 µM. 340,000 tested, 0.083% active. AID 504707;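 active means percent activation above the mean of all tested compounds plus 3 SD, cut at about 19% in these data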;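 further: higher means more PKAc released from R1A so a rise in polarization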
Rev-erbA confirm = confirmation of modulators of human Rev-erb alpha DNA binding. shares compounds with NR1D1 modulator. Rev-erb alpha FITC-DNA binding, fluorescence polarization, 90 min. activation, % at 25 µM. 3,000 tested, 61% active. AID 1259319;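 active means activation at or above a set limit, or at least 3 SD above the negative control mean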
RORg DNA counter = RORgamma DNA-binding activity, dose-response counter-screen; shares compounds with NR1D1 modulator; purified RORgamma protein-FITC-DNA binding, fluorescence polarization; IC50, µM; 910 tested, 8% active;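 active means Compounds whose fitted half-maximal concentration for disrupting protein-DNA binding is below 10 micromolar; the record names Rev-erb in its text, so the target is in doubt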
Each line names hits and unclear results; the compound was inactive in the other large screens (follow-up assays come after a bar, where shown); ! = not active in a repeat.

O=C1OC2(c3ccc(O)cc3Oc3cc(O)ccc32)c2ccccc21	NR1D1 modulator 691 (no result: PG9 binder, PKA-R2B activ, PKA-R1A act) | Rev-erbA confirm 596
CCCCC(=O)N[C@H]1CC[C@@]23CCCN2C(=O)CCC[C@H]3[C@H]1C	none (no result: PG9 binder, PKA-R2B activ, PKA-R1A act)
Cc1csc(NC(=O)C(Cc2ccccc2)n2cccc2)n1 (stereo not given)	none
CCCCn1c(=O)[nH]c(=O)c2c1nc(-c1ccccc1F)n2Cc1ccccc1	none
COc1cc(OC)cc(-c2oc(=O)c3cc(OC)c(OC)cc3c2C#CCCCO)c1	NR1D1 modulator 32 | Rev-erbA confirm inactive
COc1ccc(S(=O)(=O)N2CCOCC2)cc1NC(=O)c1cccc2c(=O)c(C)c(-c3ccccc3)oc12	NR1D1 modulator 69 | Rev-erbA confirm 37
COc1ccc(CCNC(=O)CCc2nc3sc4c(c3c(=O)[nH]2)CCCC4)cc1	none
O=C(N=c1ccn(-c2nc3ccccc3nc2NS(=O)(=O)c2ccccc2)cc1)c1ccccc1Cl	none
CCOC(=O)c1sc(=NC(=O)c2cc(OC)c(OC)c(OC)c2)n(C)c1C	PG9 binder 28, NR1D1 modulator 30 | Rev-erbA confirm inactive
CCSc1nc2ccc(C)cc2cc1C#N	NR1D1 modulator 30 | Rev-erbA confirm inactive
COc1ccc(-c2cc(-c3ccccc3)nc(SCC(=O)Nc3nccs3)c2C#N)cc1	NR1D1 modulator 78 | Rev-erbA confirm 61 | RORg DNA counter inactive
O=C(COc1ccc([N+](=O)[O-])cc1)Nc1cccc2nsnc12	NR1D1 modulator 24 | Rev-erbA confirm 22
O=C(NCc1ccccc1)C1C(c2ccc3c(c2)OCO3)=Nc2ccccc2N1C(=O)c1cccc2ccccc12 (stereo not given)	NR1D1 modulator 16 (no result: PKA-R2B activ, PKA-R1A act) | Rev-erbA confirm inactive
O=C(NCC1COc2ccccc2O1)c1ccc(NC(=O)C(Cl)Cl)cc1 (stereo not given)	none (no result: PG9 binder, PKA-R2B activ, PKA-R1A act)
COC(=O)[C@H]1C[C@@]2(N3CCCC3)c3ccccc3N[C@H]2N1S(=O)(=O)c1ccc([N+](=O)[O-])cc1	none (no result: PG9 binder, PKA-R2B activ, PKA-R1A act)
COc1ccc(-c2oc(=O)c3cc(OC)c(OC)cc3c2C#CC2(O)CCCCC2)cc1	NR1D1 modulator 27 | Rev-erbA confirm inactive
Cc1ccccc1-c1nsc(SCC(=O)NCc2ccc3c(c2)OCO3)n1	none
COc1ccc(/C=C/C(=O)NC(=S)N2CCOCC2)cc1	none
O=C(O)CSc1cccc[n+]1[O-]	none
Cc1ccc2nc(SCC(=O)Nc3ccccc3N3CCOCC3)c(C#N)cc2c1	NR1D1 modulator 28 | Rev-erbA confirm 18
CCOC(=O)CC[C@@H]1CC[C@]2(CCCN(C(=O)C(C)(C)C)C2)O1	none (no result: PG9 binder, PKA-R2B activ, PKA-R1A act)
CN(CC(=O)Nc1c(Cl)cccc1Cl)C(=O)c1ccccc1SCC(=O)N1CCCC1	none
c1ccc(CCn2nnc(-c3ccc(N4CCOCC4)cc3)n2)cc1	none (no result: PG9 binder, PKA-R2B activ, PKA-R1A act)
CCCCNC(=O)C[C@@H]1C[C@]2(C(=O)OCC)CCC3=C2N(CCC3)C1=O	none (no result: PG9 binder, PKA-R2B activ, PKA-R1A act)
COc1ccc(Sc2nc3ccccc3n3c(C(F)(F)F)nnc23)cc1	NR1D1 modulator 56 | Rev-erbA confirm 34 | RORg DNA counter inactive
O=C(Nc1ccc2c(c1)OCO2)c1ccccn1	none
COC1=C[C@H](C(=O)N[C@H]2CCCC[C@@H]2NC(C)=O)[C@H](C)[C@@H](c2ccccc2)CC1=O	none (no result: PG9 binder, PKA-R2B activ, PKA-R1A act)
O=C(C1CCCN1S(=O)(=O)c1ccc([N+](=O)[O-])cc1)N1CCc2ccccc2C1 (stereo not given)	none (no result: PG9 binder, PKA-R2B activ, PKA-R1A act)
CN(C)/C=C/c1oc2ccc(O)cc2c1[N+](=O)[O-]	NR1D1 modulator 37 | Rev-erbA confirm inactive
COC(=O)[C@@]12CCCCC3=C1N(CCC3)C(=O)[C@H]2CC(=O)NCc1ccccc1	none (no result: PG9 binder, PKA-R2B activ, PKA-R1A act)
COc1ccc(-n2nc(C(=O)NCC(=O)N3CCN(c4cccc(Cl)c4)CC3)c3ccccc3c2=O)c(OC)c1	NR1D1 modulator 31 | Rev-erbA confirm inactive
Clc1ccc(Oc2ncnc3oc(-c4ccccc4)cc23)cc1	NR1D1 modulator 37 | Rev-erbA confirm 18
COc1ccc(C(=O)Nc2nnc(-c3ccc(F)cc3)s2)c(OC)c1	NR1D1 modulator 25 | Rev-erbA confirm inactive
CC/C(=C(/CC)c1ccc(O)cc1)c1ccc(O)cc1	NR1D1 modulator 31! | Rev-erbA confirm 34
O=C(CCn1c(=S)[nH]c2cc3c(cc2c1=O)OCO3)NCc1cccc(Cl)c1	none
COc1ccccc1NC(=O)c1[nH]c(C)c(C(C)=O)c1C	none
